This passage reports Potency and cytotoxicity increase results from PubChem BioAssay (Tox21).

Inconclusive results are not listed. Where a call stands in place of a potency, no number is given. A number with no mark means an inactive call. Active and inactive are the calls of the source. Calls follow the shape of the dose curve; as a rule, active = well fitted activation curve with a large enough effect in the repeat runs; inconclusive = weak or mixed curves; inactive = flat fitted curve, though single readings scatter.
Potency is read from the fitted curve at half-maximal effect.

This assay in a line: A CellTox Green Cytotoxicity Assay to monitor cytotoxicity in HEK293 cells - 32 hour (AID 1224881). Also: nearly all actives have a fitted effect of over 40% in size. The note with it: CellTox Green fluorescence; series mostly up to 76.8 µM. An excerpt:
National Center for Advancing Translational Sciences [NCATS]
NIH Chemical Genomics Center [NCGC]
U.S. Environmental Protection Agency [EPA]
National Institutes of Environmental Health Sciences [NIEHS]
National Toxicology Program [NTP]
Cell-based models are critical for drug discovery. Determining the natural cytotoxic effects resulting from test compounds is an essential research activity. A CellTox Green Cytotoxicity Assay to monitor cytotoxicity in real time of continues cell culture during 40 hours of the compound treatment was used to screen Tox21 10K library compounds in Hek293 cells. CellTox Green Cytotoxicity Assay is a nonlytic, homogeneous, biofluorescent method to measure cytotoxicity in cell culture after experimental manipulation. The assay system uses a proprietary asymmetric cyanine dye that is excluded from viable cells but preferentially stains the dead cell's DNA. […] Viable cells produce no appreciable increases in fluorescence. Therefore, the fluorescence signal produced by the binding interaction with dead cell DNA is proportional to cytotoxicity.
The mixture of Hek293 cell suspension and reagents were dispensed at 600cells/6 ul/well in 1536-well tissue culture treated black solid bottom plates using a Multidrop dispenser. After the assay plates were incubated at a 37 C/5% CO2 incubator for 5 hours, 23 nL of compounds dissolved in DMSO, positive and negative controls was transferred to the assay plate by a pintool work station. The plates were incubated at 37 C for 40 hours. The fluorescence intensity were measured at 0h, 8h, 16h, 24h, 32h and 40h time points using ViewLux plate reader during compound treatment.
With `CN[C@H]1CC[C@@H](c2ccc(Cl)c(Cl)c2)c2ccc(S(N)(=O)=O)cc21`, the Potency is 24.5 µM (active). The same measure, in the same setting: as for `Cc1ccc2n[nH]nc2c1`, the entry is “inactive”.

`O=C(NCc1ncc(C(F)(F)F)cc1Cl)c1c(Cl)cccc1Cl`: the Potency entry is “inactive”. On the same count and under the same terms, as for `CC(c1cc(C(C)(C)C)cc(C(C)(C)C)c1O)c1cc(C(C)(C)C)cc(C(C)(C)C)c1O`, the entry is “inactive”. For the compound `C=Cc1ccc(O)c(OC)c1`, the Potency result is “inactive”. Regarding `CCN(CC)c1ccc(C=O)c(O)c1`, the Potency entry was “inactive”. Regarding `O=C(c1ccccc1)c1ccc(Cl)cc1`, the Potency entry was “inactive”. The same measure, in the same setting: the same measure for `NC(=O)c1ccccc1Cl`: “inactive”; for `C/C(=N\[Si](C)(C)C)O[Si](C)(C)C`: “inactive”.

`CC1(C)[C@H]2CC[C@]1(C)C(=O)C2`: the Potency result was “inactive”. The same measure, in the same setting: as for `COc1cccc(-c2ccc(/C=C\CN3CCCCCC3)cc2Cl)c1`, the figure is 43.4 µM (active). For the compound `CSc1ccc(O)cc1C`, the Potency entry was “inactive”. Take `NCc1cccc(C2CCN(C(=O)c3ccc(C#Cc4ccccc4F)o3)CC2)c1`: the Potency is 49 µM (active). As for `c1ccc2occc2c1`, the Potency entry was “inactive”. On to `COc1cc([C@@H]2c3cc4c(cc3[C@@H](O[C@@H]3O[C@@H]5CO[C@@H](C)O[C@H]5[C@H](O)[C@H]3O)[C@H]3COC(=O)[C@H]23)OCO4)cc(OC)c1O`, for which the Potency entry was “inactive”.

For the compound `CC(C)=NNC(N)=S`, the Potency entry was “inactive”. In the case of `CCOC(=O)[C@H](C)O`, the Potency result is “inactive”.

Consider `CCCCCCCCCCCC(=O)Cl`, for which the Potency result is “inactive”. The same measure, in the same setting: the same measure for `O=C1CCC(=O)N1`: “inactive”.

Turning to `C/C=C/C(=O)C1=C(C)C=CCC1(C)C`, the Potency entry is “inactive”. Still for that read-out and setting: the same measure for `CC(C)(C)c1cc(CCC(=O)OCCSCCOC(=O)CCc2cc(C(C)(C)C)c(O)c(C(C)(C)C)c2)cc(C(C)(C)C)c1O`: “inactive”. In the case of `c1ccc(-c2ccccc2-c2ccccc2)cc1`, the Potency result was “inactive”. Turning to `Nc1ccc2c(S(=O)(=O)O)cccc2c1S(=O)(=O)O`, the Potency entry was “inactive”. For `C[C@H]1O[C@@H](O[C@H]2CC[C@@]3(C)[C@H](CC[C@@H]4[C@@H]3C[C@@H](O)[C@]3(C)[C@@H](C5=CC(=O)OC5)CC[C@]43O)C2)C[C@H](O)[C@@H]1O[C@H]1C[C@H](O)[C@H](O[C@H]2C[C@H](O)[C@H](O[C@@H]3O[C@H](CO)[C@@H](O)[C@H](O)[C@H]3O)[C@@H](C)O2)[C@@H](C)O1`, the Potency entry is “inactive”. On to `COc1cc(/C=C/C(=O)CC(=O)/C=C/c2ccc(O)c(OC)c2)ccc1O`, for which the Potency is 39.2 µM (active). On to `Cc1ccc(C=O)cc1`, for which the Potency result was “inactive”. Same read-out and setting: the same measure for `CCOc1nc(F)cc2nc(S(=O)(=O)Nc3c(Cl)cccc3C(=O)OC)nn12`: “inactive”; for `O=C1CCCCCCCCCCCCCC1`: 43.6 µM (active).

In the case of `COc1cc(C(C)C)ccc1C`, the cytotoxicity increase was -4.81% [at 15.8 µM].

Regarding `CC(O)(c1ccc(Cl)cc1)c1ccc(Cl)cc1`, the Potency is 49 µM (active). Take `CN1CCN(c2ccccc2/C=C2\SCCN(c3ccc(Cl)c(Cl)c3)C2=O)CC1`: the Potency is 49 µM (active). With `C1CCSC1`, the Potency entry was “inactive”.

Take `O=C1OC(=O)c2cc(-c3ccc4c(c3)C(=O)OC4=O)ccc21`: the Potency result was “inactive”.

Turning to `CCNc1nc(NC(C)(C)C)nc(OC)n1`, the Potency entry was “inactive”. As to `Nc1c(Br)cc([N+](=O)[O-])cc1Br`, the Potency result is “inactive”. For the compound `Nc1ccc(Oc2cccc(Oc3ccc(N)cc3)c2)cc1`, the Potency result was “inactive”. For `CC(Cc1ccc(O)c(O)c1)C(C)Cc1ccc(O)c(O)c1` (stereo not given), the Potency entry is “inactive”.

As for `CC/C=C(\C)C=O`, the Potency entry is “inactive”. On to `CC(C)C(=O)C(C)C`, for which the Potency result was “inactive”.

With `CSc1nnc(C(C)(C)C)c(=O)[nH]1`, the Potency result is “inactive”.
